Test results published in PubChem BioAssay (Tox21).
Results filed as inconclusive are left out. The source made the active and inactive calls. Unless noted, the call rests on the fitted dose curve; in most records, active means well fitted curve in the direction sought with a large enough effect in the repeat runs; inconclusive means weak or mixed curves; inactive means no such curve, though single readings can be large; an effect the other way counts as inactive or inconclusive.

What was measured:
[1] = qHTS RealTime-Glo MT Cell Viability Assay in HEK293 cells - 24 hour (AID 1224886); further: top concentration of the series differs between compounds; nearly all actives have a fitted effect of over 50% in size
Summary of the method: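 Quantitative high-throughput screen of the Tox21 10K library in HEK293: cells and RealTime-Glo reagents plated together, compound added at 5 h, luminescence monitored through 40 h at 37 C.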

[2] = qHTS RealTime-Glo MT Cell Viability Assay in HEK293 cells - 8 hour (AID 1224887); further: top concentration of the series differs between compounds; nearly all actives have a fitted effect of over 50% in size
Summary of the method: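 Luminescence, which tracks viable cell number through reduction of the prosubstrate to a NanoLuc substrate, was read over continuous 37 C culture. Cells (600/well) were premixed with reagent and rested 5 h before 23 nL of compound in DMSO was pinned.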

[3] = A CellTox Green Cytotoxicity Assay to monitor cytotoxicity in HEK293 cells - 16 hour (AID 1224888); further: nearly all actives have a fitted effect of over 35% in size
Summary of the method: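 Fluorescence from a DNA-binding dye excluded by viable cells was measured repeatedly in the same HEK293 wells (600 cells/well) during continuous compound exposure at 37 C. Each assay gives one read point: 0, 8, 16, 24, 32 or 40 h.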

[4] = qHTS RealTime-Glo MT Cell Viability Assay in HepG2 cells - 0 hour (AID 1224889); further: nearly all actives have a fitted effect of over 50% in size
Summary of the method: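 Compound treatment began 5 h after plating HepG2 cells (600/well) with NanoLuc luciferase and prosubstrate. Plates stayed at 37 C for 40 h; luminescence was captured at six time points, 0 h through 40 h.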

[5] = A CellTox Green Cytotoxicity Assay to monitor cytotoxicity in HepG2 cells - 8 hour (AID 1224890); further: nearly all actives have a fitted effect of over 45% in size
Summary of the method: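 Real-time cytotoxicity: fluorescence of a cell-impermeant cyanine dye binding DNA of dead HepG2 cells, measured repeatedly (0–40 h) during compound exposure at 37 C. Cells seeded 600/well with reagent, dosed after 5 h.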

[6] = qHTS assay to identify small molecule antagonists of the estrogen receptor alpha (ER-alpha) signaling pathway using the BG1 cell line in the presence of 0.1 nM 17-beta-estradiol - cell viability counter screen (AID 1259241); further: nearly all actives have a fitted effect of over 40% in size
Summary of the method: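 VM7Luc4E2 cells (endogenous ER-alpha, 4×ERE-luciferase), hormone-starved 5 days in charcoal-stripped FBS, were treated with compounds plus 0.1 nM 17beta-estradiol for 22 hr at 37C; viability read in same wells as CellTiter-Fluor live-cell protease fluorescence.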

[7] = qHTS assay to identify small molecule antagonists of the androgen receptor (AR) signaling pathway using the MDA cell line in the presence of 0.5 nM R1881 - cell viability counter screen (AID 1259242); further: nearly all actives have a fitted effect of over 45% in size
Summary of the method: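 Live-cell protease activity was measured by CellTiter-Fluor fluorescence after 30 min. Before that, MDA-kb2 MMTV-luciferase cells had 16 hr at 37C without CO2, exposed to test compounds and 0.5 nM R1881 final.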

[8] = qHTS assay to identify small molecule HDAC inhibitors (AID 1259364); further: top concentration of the series differs between compounds; nearly all actives have a fitted effect of over 45% in size
Summary of the method: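 Luminescence read after 30 min room-temperature HDAC-Glo incubation measures cellular class I/II HDAC activity. Compounds were applied for 2 hr at 37 C to HCT-116 wild-type cells seeded the day before.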

[9] = qHTS assay to identify small molecule HDAC inhibitors - cell viability counter screen (AID 1259365); further: series mostly up to about 92 µM; nearly all actives have a fitted effect of over 50% in size
Summary of the method: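 Wild-type HCT-116 cells were seeded at 1,500 per well, incubated overnight at 37 C, then exposed to compounds in DMSO for 2hr. Viability was read by CellTiter-Glo luminescence after 30min at room temperature.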

[10] = qHTS assay to identify small molecule agonists of the sonic hedgehog signaling (Shh) pathway - cell viability counter screen (AID 1259366); further: nearly all actives have a fitted effect of over 50% in size
Summary of the method: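 NIH/3T3-derived 3T3 Gli1-Luc cells (stable Gli1-responsive firefly luciferase reporter) were seeded, rested 4 hr at 37 C/5% CO2, then exposed to compounds in DMSO for 24 hr; viability was read by CellTiter-Fluor fluorescence in the same wells.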

[11] = qHTS assay to identify small molecule antagonists of the sonic hedgehog signaling (Shh) pathway - cell viability counter screen (AID 1259367); further: nearly all actives have a fitted effect of over 55% in size
Summary of the method: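 Fluorescence read-out (CellTiter-Fluor, 1 hr at 37C) taken after 23 hr compound treatment of 3T3 Gli1-Luc cells stimulated with conditioned medium. Cells were seeded at 2,000 per well and pre-incubated 4 hr.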

[12] = qHTS assay to identify small molecule agonists of the sonic hedgehog signaling (Shh) pathway (AID 1259368; calls by dose curve; further: series mostly up to about 92 µM; nearly all actives have a fitted effect of over 15% in size)
Summary of the method: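 Luminescence was read after 30 min at room temperature with luciferase reagent. Before that, 3T3Gli1-Luc cells (NIH/3T3 clone, stable Gli1-Luc reporter; 2,000/well) were exposed to compounds for 24 hr at 37C, 5% CO2, compounds being added 4 hr post-plating.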

[13] = qHTS assay to identify small molecule antagonists of the sonic hedgehog signaling (Shh) pathway (AID 1259369; calls by dose curve; further: nearly all actives have a fitted effect of over 45% in size)
Summary of the method: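 Antagonist mode: compound added to 3T3 Gli1-Luc cells followed by conditioned-medium stimulation, 24 h at 37 C, 5% CO2. Inhibition taken as loss of Gli1-driven luciferase luminescence.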

[14] = molecular target: Estrogen receptor beta (Homo sapiens) (UniProt Q92731); experiment: qHTS assay to identify small molecule agonists of the estrogen receptor beta (ER-beta) signaling pathway (AID 1259377; active means well fitted activation curve with a large enough effect in the signal ratio in the repeat runs, not every such curve was filed as active; the % refers to the signal ratio)
Summary of the method: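 ER-beta-UAS-bla HEK293T (GripTite) cells carrying a UAS-driven beta-lactamase reporter, in medium with 2% charcoal-stripped FBS, were exposed to compounds for 16 hr at 37C; LiveBLAzer B/G FRET substrate was then added and fluorescence read after 2 hours at room temperature.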

[15] = molecular target: Estrogen receptor beta (Homo sapiens) (UniProt Q92731); experiment: qHTS assay to identify small molecule antagonists of the estrogen receptor beta (ER-beta) signaling pathway (AID 1259378; active means well fitted inhibition curve with a large enough effect in the signal ratio in the repeat runs, not every such curve was filed as active; the % refers to the signal ratio)
Summary of the method: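 ER-beta-UAS-bla HEK293T cells in 2% charcoal-stripped FBS medium treated with compound plus 1nM final 17-beta-estradiol for 16 hr at 37C. Beta-lactamase reporter read by FRET substrate fluorescence after 2 hours at room temperature.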

[16] = qHTS assay to identify small molecule agonists of the androgen receptor (AR) signaling pathway in the presence of an antagonist - cell viability counter screen (AID 1259379);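 further: MDA-kb2 human breast cancer cells carrying an MMTV luciferase reporter; series mostly up to about 92 µM; nearly all actives have a fitted effect of over 25% in size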
Summary of the method: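 Cytotoxicity counter-screen run in the same wells as the nilutamide-challenged (3.0 µM final) AR agonist assay in MDA-kb2 cells. Compounds tested at 15 concentrations for 16 h, 37 °C without CO2; CellTiter-Fluor fluorescence read.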

[17] = qHTS assay to identify small molecule agonists of the estrogen receptor beta (ER-beta) signaling pathway - cell viability counter screen (AID 1259380); further: nearly all actives have a fitted effect of over 30% in size
Summary of the method: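 Cell viability counter screen: CellTiter-Glo luminescence (30 min, room temperature) measured in the same wells as the beta-lactamase readout, after 16 hr compound exposure at 37C of ER-beta-bla HEK293T cells in 2% charcoal-stripped FBS medium.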

[18] = qHTS assay to identify small molecule phospholipidosis (PLD) inducers (AID 1259344; active means well fitted curve in the direction sought with a large enough effect; an effect the other way counts as inactive or inconclusive)
Summary of the method: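 Read-out is LipidTOX Red fluorescence (ex 595/em 615) imaged in HepG2 cells after 24 h compound exposure at 37 C, with Hoechst nuclear counterstain (ex 352/em 461) allowing per-cell normalisation.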

[19] = molecular target: Estrogen receptor (Homo sapiens) (UniProt P03372); experiment: qHTS assay to identify small molecule antagonists of the estrogen receptor alpha (ER-alpha) signaling pathway using the BG1 cell line in the presence of 0.1 nM 17-beta-estradiol (AID 1259244); further: nearly all actives have a fitted effect of over 50% in size
Summary of the method: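 Luciferase luminescence (ONE-Glo, 30 min at room temperature) was read after 22 hr at 37C exposure to compounds plus 17beta-estradiol at 0.1 nM final. Cells were VM7Luc4E2 with endogenous ER-alpha and an ERE-driven luciferase, pre-cultured 5 days in hormone-depleted medium.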

Measured: Potency

Chain of Estrogen receptor (Homo sapiens) (P03372 whole entry, looked up): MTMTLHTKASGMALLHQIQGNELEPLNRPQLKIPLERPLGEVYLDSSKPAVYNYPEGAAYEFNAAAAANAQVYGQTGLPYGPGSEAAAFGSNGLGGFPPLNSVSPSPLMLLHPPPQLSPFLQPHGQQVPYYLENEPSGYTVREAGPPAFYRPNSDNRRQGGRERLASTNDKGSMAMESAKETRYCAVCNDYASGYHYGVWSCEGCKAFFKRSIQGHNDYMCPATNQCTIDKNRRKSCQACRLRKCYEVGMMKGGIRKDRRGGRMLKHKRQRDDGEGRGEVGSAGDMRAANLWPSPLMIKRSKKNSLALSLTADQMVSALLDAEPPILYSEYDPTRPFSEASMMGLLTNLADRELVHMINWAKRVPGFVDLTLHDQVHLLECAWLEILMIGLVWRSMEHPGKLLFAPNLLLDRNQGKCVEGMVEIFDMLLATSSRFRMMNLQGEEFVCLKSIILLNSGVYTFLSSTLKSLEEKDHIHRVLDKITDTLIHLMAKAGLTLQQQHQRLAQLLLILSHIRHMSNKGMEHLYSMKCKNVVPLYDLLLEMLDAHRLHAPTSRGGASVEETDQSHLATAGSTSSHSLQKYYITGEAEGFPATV
Chain of Estrogen receptor beta (Homo sapiens) (Q92731 whole entry, looked up): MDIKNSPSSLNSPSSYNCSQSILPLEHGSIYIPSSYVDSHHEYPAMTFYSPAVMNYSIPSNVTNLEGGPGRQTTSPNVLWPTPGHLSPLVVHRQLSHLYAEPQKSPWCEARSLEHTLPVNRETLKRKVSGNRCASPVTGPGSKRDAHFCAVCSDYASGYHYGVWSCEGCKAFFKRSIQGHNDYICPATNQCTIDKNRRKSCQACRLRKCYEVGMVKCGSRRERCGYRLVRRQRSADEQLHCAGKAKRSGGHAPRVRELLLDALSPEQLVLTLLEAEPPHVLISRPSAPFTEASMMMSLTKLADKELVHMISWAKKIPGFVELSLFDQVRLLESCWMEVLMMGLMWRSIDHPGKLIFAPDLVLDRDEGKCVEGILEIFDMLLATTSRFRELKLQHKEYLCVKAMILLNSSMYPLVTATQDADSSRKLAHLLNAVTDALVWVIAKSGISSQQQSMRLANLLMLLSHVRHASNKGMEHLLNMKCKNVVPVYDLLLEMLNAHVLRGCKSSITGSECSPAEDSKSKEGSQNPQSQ

C=CCOc1cc(Cl)ccc1C(=O)NCCN(CC)CC
not listed: [18] | [19]
inactive: all other assays above

CN[C@@H]1[C@@H](O)[C@@H](O[C@@H]2[C@H](O)[C@H](O[C@H]3OC(CN)=CC[C@H]3N)[C@@H](N)C[C@H]2N)OCC1(C)O (stereo partly specified)
not listed: [14] | [15] | [17] | [19]
inactive: all other assays above

Cc1nc2ccccc2c(=O)o1
not listed: [8] | [15] | [18]
inactive: all other assays above

CCCCCCCCOC(C)=O
not listed: [12] | [13] | [14] | [15] | [18]
inactive: all other assays above

Cc1ccccc1C
not listed: [13] | [17] | [18]
inactive: all other assays above

CCCCOC(=O)C(=O)OCCCC
not listed: [14] | [15] | [18] | [19]
inactive: all other assays above

C1CCN2C[C@@H]3C[C@@H](CN4CCCC[C@@H]34)[C@H]2C1
not listed: [12] | [17] | [19]
inactive: all other assays above

CC(=O)OCCCc1ccccc1
not listed: [18] | [19]
inactive: all other assays above

CN(C)CCOCCN(C)CCO
not listed: [14] | [15] | [18]
inactive: all other assays above

CCC(=O)OCCC(C)CCC=C(C)C (stereo unspecified)
not listed: [14] | [15] | [18] | [19]
inactive: all other assays above

CCOc1ccc(NC(=O)OC(C)C)cc1OCC
not listed: [17] | [18] | [19]
inactive: all other assays above

C[Si]1(C)N[Si](C)(C)N[Si](C)(C)N1
not listed: [14] | [15] | [18]
inactive: all other assays above

Cc1ccccc1N1CCN(CCc2nnc3n2CCCC3)CC1
not listed: [19]
inactive: all other assays above

N#CCCOCCOCCC#N
not listed: [11] | [18]
inactive: all other assays above

CCCCCC(=O)OCC
not listed: [18] | [19]
inactive: all other assays above
